Bioassay records: PubChem BioAssay, National Center for Advancing Translational Sciences (NCATS)
NIH3T3 tox: kills NIH 3T3 cells | NIH 3T3 viability, CellTiter-Glo ATP luminescence, 48-72 h | actives 4.3% (n = 94,000) | Potency, µM (highest dose often 96.7 µM), for inactives: at the highest dose activity change, negative = cytotoxicity, hits mostly inhibitors; also: % is scaled to controls: 0 for no effect and ±100 for the full control effect; nearly all actives have a fitted effect of over 55% in size
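ATP-dependent luminescence (CellTiter-Glo) served as the viability signal for NIH 3T3 cells treated with compound for 48 or 72 hr at 37 °C.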
NPR1 antag: antagonists of human natriuretic peptide receptor Npr1; actives 1.6% (n = 76,000); HEK293 hNpr1 GloSensor cGMP, ANP-stimulated luminescence; P16066; Potency, µM (top dose mostly 46.3 µM), for the others: at the top dose activity change, negative = inhibition, hits mostly inhibitors; calls by dose curve; also: % is scaled to controls: 0 for no effect and ±100 for the full control effect; nearly all actives have a fitted effect of over 60% in size
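HEK293 cells stably expressing human Npr1 and cGMP GloSensor pGS-40F, loaded 2 h with 2% GloSensor reagent, given compound 30 min at room temperature. Luminescence read before and 20 min after 0.1 nM hNppA.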
FLuc inh: Photinus pyralis luciferase inhibition. P08659. purified P. pyralis luciferase, luminescence, biochemical. Potency, µM (doses to about 115 µM), usual class: inhibitors. actives 2.5% (n = 76,000). AID 1347043; also: % is scaled to controls: 0 for no effect and ±100 for the full control effect; nearly all actives have a fitted effect of over 65% in size
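Inhibitors were tested against purified firefly luciferase in a biochemical, low-substrate format (both substrates at 10uM) and luminescence measured with a CCD imager.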
HEK cytotox: cytotoxic compounds in HEK 293 cells; Potency, µM (doses to about 115 µM), without a hit: at the top dose activity change, negative = cytotoxicity, hits mostly inhibitors; actives 6.6% (n = 94,000); HEK 293 viability, ATP luminescence (CellTiter-Glo), 48-72 h; AID 1345083; also: % is scaled to controls: 0 for no effect and ±100 for the full control effect; nearly all actives have a fitted effect of over 60% in size
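ATP-coupled CellTiter-Glo luminescence served as viability read-out, recorded 10 min after reagent addition at room temperature. HEK 293 cells, 250 cells/well, had been incubated with pintool-transferred compound for 48 or 72 hr at 37 degree Celsius.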
GPT2 inh: GPT2 alanine aminotransferase inhibition; Q8TD30; actives 0.25% (n = 100,000); Recombinant GPT2, coupled pyruvate oxidase/HRP Amplex Red fluorescence; Potency, µM (titrated, usually from 57.7 µM), for inactives: at the top dose activity change, negative = inhibition, usual class: inhibitors; also: % is scaled to controls: 0 for no effect and ±100 for the full control effect; nearly all actives have a fitted effect of over 60% in size
Target sequence (Q8TD30 whole entry, looked up): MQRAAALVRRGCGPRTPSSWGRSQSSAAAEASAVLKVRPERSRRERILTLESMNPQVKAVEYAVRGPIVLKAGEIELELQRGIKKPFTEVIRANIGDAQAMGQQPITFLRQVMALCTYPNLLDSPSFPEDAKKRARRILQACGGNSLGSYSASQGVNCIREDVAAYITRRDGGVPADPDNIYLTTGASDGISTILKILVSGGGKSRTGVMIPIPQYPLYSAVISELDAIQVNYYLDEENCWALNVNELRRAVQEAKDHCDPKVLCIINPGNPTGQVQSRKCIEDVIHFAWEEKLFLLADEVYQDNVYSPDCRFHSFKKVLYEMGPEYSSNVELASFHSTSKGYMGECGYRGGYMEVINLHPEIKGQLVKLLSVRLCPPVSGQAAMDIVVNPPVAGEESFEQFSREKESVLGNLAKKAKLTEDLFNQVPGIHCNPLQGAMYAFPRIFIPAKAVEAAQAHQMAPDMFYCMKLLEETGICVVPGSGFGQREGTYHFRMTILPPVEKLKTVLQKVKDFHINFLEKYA
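Fluorescence of coupled pyruvate oxidase/HRP/Amplex Red system (50uM Amplex, 30 min, dark) reports pyruvate formed by GPT2. Enzyme reaction: 10ng/uL GPT2, 2mM L-alanine, 250uM a-KG, 30 min room temperature, pH 7.5; 50uM AOA control.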
NPR1 antag cnf: hNpr1 antagonism, confirmation assay; actives 76% (n = 1,400); HEK293 hNpr1 cGMP GloSensor luminescence, ANP-stimulated; AID 1347044; Potency, µM (top dose mostly 57.6 µM), for the others: at the highest dose activity change, negative = inhibition, hits mostly inhibitors; shares compounds with NPR1 antag; calls by dose curve; also: nearly all actives have a fitted effect of over 70% in size
Npr2 selectivity: hNpr2 antagonism, selectivity versus Npr1 | actives 67% (n = 1,400) | Potency, µM (doses to about 57.6 µM), for the others: top-dose activity change, negative = inhibition, hits mostly inhibitors | HEK293 hNpr2 GloSensor cGMP luminescence, CNP-stimulated | shares compounds with NPR1 antag; calls by dose curve; also: nearly all actives have a fitted effect of over 70% in size
FLuc counter: inhibits firefly luciferase, false Npr1 antagonist flag; shares compounds with NPR1 antag; purified FLuc enzyme, luminescence, Km substrate; Potency, µM (titrated, usually from 57.6 µM), for inactives: at the top dose activity change, negative = inhibition, most hits filed as inhibitors; actives 0.7% (n = 1,400); also: series mostly up to about 58 µM; 0% is about no effect
GloSensor cGMP: reduces cGMP signal in GloSensor control cells | shares compounds with NPR1 antag | actives 69% (n = 1,400) | Potency, µM (top dose mostly 57.6 µM), inactives show top-dose activity change, negative = inhibition, hits mostly inhibitors | HEK293 GloSensor cGMP, SNP-stimulated, luminescence; calls by dose curve; also: % is scaled to controls: 0 for no effect and ±100 for the full control effect; nearly all actives have a fitted effect of over 70% in size
Numbers without * were called inactive; i = inactive; ? = inconclusive; · = no result given; [ ] = remark or other dose. Compounds with a hit are over-represented: about 10% of the library has one in this group of screens. Unless noted, calls follow the shape of the dose curve; as a rule, active = well fitted curve in the direction sought with a large enough effect; inconclusive = small, poorly fitted or top-dose-only effect, or another doubt; inactive = no such curve, though single readings can be large; an effect the other way counts as inactive or inconclusive. Potency is read from the fitted curve at half-maximal effect.

SMILES	NIH3T3 tox	NPR1 antag	FLuc inh	HEK cytotox	GPT2 inh	NPR1 antag cnf	Npr2 selectivity	FLuc counter	GloSensor cGMP
O=C(NCCN1CCOCC1)c1nc2sccn2c1-c1ccc(C(F)(F)F)cc1	-28.9%	·	·	-14.1%	-12.4%	·	·	·	·
O=C(c1cccc(F)c1)N1CCC(Cc2nc(-c3cnccn3)no2)CC1	-19.7%	-1.8%	i	-22.8%	-6.9%	·	·	·	·
OC1CC(c2cc(N3CCC(CCn4cccn4)CC3)ncn2)C1 (centres undefined)	?	7.94µM*	i	?	i	13.7µM*	12.2µM*	0.5%	9.68µM*
CCCCN1CCN(C(=O)c2cc(NC(=O)C3CCC3)cc3nc(C)ccc23)CC1	-27.6%	-0.9%	i	-14.9%	i	·	·	·	·
COC[C@@H]1OC[C@@]2(C)C3CC[C@@H](O)[C@@H](CC(=O)NCc4ccc(F)cc4)[C@]3(C)CC[C@H]2O1 (some centres undefined)	-2.3%	5.0%	i	1.9%	-9.1%	·	·	·	·
Cn1cc(C2CC2)c2nc(COc3ccccc3)cn2c1=O	?	6.0%[70.6 µM]	i	?	4.1%[88.5 µM]	·	·	·	·
O=C(NCc1ccccc1)c1cc2c(s1)CCN(C(=O)c1ccccc1)C2	?	-1.1%	i	?	-10.6%	·	·	·	·
CN1C[C@H](C(=O)NCc2ccncc2)C[C@H]1c1cccc(C(F)(F)F)c1	-27.0%[138 µM]	-13.6%[70.6 µM]	i	?	-0.1%[88.5 µM]	·	·	·	·
Cc1noc2c(-c3cccnc3NC3CCC(O)CC3)cc(-c3ccccc3)nc12 (centres undefined)	?	2.6%[70.6 µM]	i	?	-16.0%[88.5 µM]	·	·	·	·
CCNC(=O)N1CC(C(=O)NCc2cccc(C)c2)CC(c2ccc(F)c(C)c2)C1 (centres undefined)	?	22.4µM*	i	?	i	?	?	0.4%	?
CCN(CC)Cc1ccc2c(c1)CN(C(=O)NCC(C)C)CCO2	-6.4%	·	·	-17.9%	i	·	·	·	·
Cc1cnc(C(=O)N2C[C@@H](COc3ccccc3)[C@H](C(N)=O)C2)cn1	-0.6%	1.5%	i	i	3.2%	·	·	·	·
O=C(CCC1CCN(S(=O)(=O)c2ccc(F)cc2)CC1)NCc1nc2ccccc2[nH]1	-44.1%	11.2µM*	i	?	i	19.3µM*	21.7µM*	0.4%	15.3µM*
COc1cccc(-c2ccccc2NC(=O)C2CCN(Cc3cc(OC)ccc3O)CC2)c1	?	?	i	17.8µM*	?	24.3µM*	?	-17.2%	27.3µM*
CN1CCC(NC[C@H]2O[C@@H](CO)[C@@H](O)[C@H]2N2CCN(c3ncccn3)CC2)CC1	i	5.0%	i	i	i	·	·	·	·
O=C(c1cccnc1)N1CCCC2(CNc3ccccc3[S+](=O)([O-])N2)C1 (centres undefined)	i	10.6%	i	i	2.8%	·	·	·	·
N#Cc1ccc(CN2CCC3(CC2)CC(c2cccc(C(F)(F)F)c2)=NO3)cc1	28.2µM*	8.91µM*	i	31.6µM*	2.1%	?	?	2.0%[86.2 µM]	?
O=C1CCN(S(=O)(=O)c2ccccc2)CCCN(S(=O)(=O)c2cccs2)CCN1	-18.0%	-1.4%	i	-1.5%	i	·	·	·	·
O=C(Nc1ccc(Cl)cc1)c1nc2c(o1)CCN(Cc1cccc(F)c1F)CC2	?	3.55µM*	i	31.6µM*	-3.3%[88.5 µM]	6.27µM*	9.94µM*	-5.6%[86.2 µM]	7.03µM*
Cc1ccc(-c2noc([C@@H]3C[C@H](NC(=O)CC(C)(C)C)CN3C)n2)cc1	?	35.5µM*	i	89.1µM*	0.7%[88.5 µM]	?	?	-25.3%[86.2 µM]	?
CC1=C(C(=O)OC(C)C)C(c2ccccc2C)N2C(CC(=O)NCC3CC3)=CSC2=N1 (centres undefined)	?	?	i	10µM*	-5.6%	?	?	-0.7%	?
COc1cccc(CN(Cc2ccccc2)[C@H]2C[C@H]3CCOC[C@@]3(c3ccccc3)C2)c1	-21.5%	·	·	?	·	·	·	·	·
CC(C)CCN1CCC(C2CCNC2)CC1 (centres undefined)	-25.3%	3.9%	i	-12.7%	-3.4%	·	·	·	·
COc1cccc(CN2CCn3c(nnc3[C@@H]3C[C@@H](O)CN3C)C2)c1OC	-0.2%	1.3%	i	i	i	·	·	·	·
COc1ccc(C(=O)NC2CCN(c3cc(-c4ccc(Cl)cc4)[nH]n3)C2)c(C)c1 (centres undefined)	?	-16.3%	i	?	-7.0%	·	·	·	·
c1cc(CN(CCN2CCCCC2)CC2CCCN(C3CCCC3)C2)c2nonc2c1 (centres undefined)	-15.5%	-2.4%	i	-12.9%	3.9%	·	·	·	·
N#Cc1ccc(CN2CCc3nc(C(=O)Nc4cccc(C(F)(F)F)c4)oc3CC2)cc1	?	14.1µM*	i	?	-9.4%	17.2µM*	19.3µM*	-8.4%	10.9µM*
COc1ccc(CNC(=O)N2CC(Oc3cccc(-c4nc(C)no4)c3)C2)cc1	?	-21.5%	i	?	i	·	·	·	·
COC(=O)Nc1ccc(-c2nc(N3CCOCC3)c3cnn(C4CCN(C(=O)OC)CC4)c3n2)cc1	·	·	·	·	-7.2%	·	·	·	·
CCC(=O)N1CCCCC1c1noc(COCCOC)n1 (centres undefined)	-14.7%	-8.4%	i	-2.9%	i	·	·	·	·
